According to PubChem BioAssay (NCATS):
Records with an inconclusive call do not appear. A call without a number means that no potency is given here. The source made the active and inactive calls. Unless noted, calls come from the whole dose curve; as a rule, active = well fitted curve in the direction sought with a large enough effect; inconclusive = small, poorly fitted or top-dose-only effect, or another doubt; inactive = no such curve, though single readings can be large; an effect the other way counts as inactive or inconclusive.

Legend:
Furin (Homo sapiens) = Furin (Homo sapiens) (UniProt P09958); assay: Furin counterscreen qHTS for Zika virus inhibitors (AID 1347149);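 note: purified recombinant full-length human furin enzyme at 5 nM; fluorescence gain from furin cutting a BOC-RVRR-AMC peptide substrate over 15 min; top concentration of the series differs between compounds; nearly all actives have a fitted effect of over 70% in size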
Chain of Furin (Homo sapiens) (P09958 whole entry, looked up): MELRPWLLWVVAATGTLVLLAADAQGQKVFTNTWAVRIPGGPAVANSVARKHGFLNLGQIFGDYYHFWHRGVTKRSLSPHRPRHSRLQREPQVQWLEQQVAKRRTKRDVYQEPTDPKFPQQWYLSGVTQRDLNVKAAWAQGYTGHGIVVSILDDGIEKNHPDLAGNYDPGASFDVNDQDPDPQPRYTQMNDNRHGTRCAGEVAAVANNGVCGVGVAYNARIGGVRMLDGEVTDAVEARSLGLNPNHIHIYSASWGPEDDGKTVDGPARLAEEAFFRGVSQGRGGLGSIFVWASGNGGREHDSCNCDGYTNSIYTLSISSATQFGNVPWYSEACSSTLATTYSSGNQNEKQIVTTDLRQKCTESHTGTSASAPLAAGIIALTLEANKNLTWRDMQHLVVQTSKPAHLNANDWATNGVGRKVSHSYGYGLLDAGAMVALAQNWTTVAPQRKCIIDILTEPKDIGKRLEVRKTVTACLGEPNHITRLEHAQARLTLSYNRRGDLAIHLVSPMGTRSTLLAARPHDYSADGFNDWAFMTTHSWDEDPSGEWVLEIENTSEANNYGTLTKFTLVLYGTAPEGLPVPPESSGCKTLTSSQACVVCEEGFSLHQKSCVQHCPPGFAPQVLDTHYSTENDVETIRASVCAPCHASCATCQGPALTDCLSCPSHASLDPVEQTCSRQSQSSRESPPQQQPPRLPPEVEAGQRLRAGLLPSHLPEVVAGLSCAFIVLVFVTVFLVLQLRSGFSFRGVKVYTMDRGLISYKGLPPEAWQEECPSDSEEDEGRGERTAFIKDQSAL
Procedure, shortened: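 Counterscreen measures cleavage of 2 microM BOC-RVRR-AMC, below its ~15 microM Km, by 5 nM full-length human furin at pH 7.0 after a 15-min compound preincubation. Inhibition derives from the 15-min fluorescence increase at 37C.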

[1] = system: Zika virus NS2B-NS3 protease (linked construct); assay: Confirmatory screen NINDS AMC qHTS for Zika virus inhibitors (AID 1347152);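 note: AMC fluorescence gain from cleaved Bz-Nle-KRR-AMC substrate over 15 min; top concentration of the series differs between compounds; nearly all actives have a fitted effect of over 70% in size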
Procedure, shortened: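 Enzyme (1 nM, linked construct) was preincubated with compound for 15 minutes at room temperature in 10 mM Tris-HCl pH 8.0 with 0.01% Tween 20. Bz-Nle-Lys-Arg-Arg-AMC was then added to 10 microM, and AMC fluorescence was recorded immediately and after 15 minutes.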

[2] = system: Zika virus NS2B-NS3 protease (unlinked complex); assay: Confirmatory screen GU AMC qHTS for Zika virus inhibitors (AID 1347153); note: nearly all actives have a fitted effect of over 70% in size
Procedure, shortened: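 Noncovalent NS2B hydrophilic domain/NS3 protease complex (25 nM) in 10 mM Tris-HCl pH 8.0, 0.01% Tween 20 was preincubated 15 min at room temperature with compounds. Then 10 µM AMC substrate (Km 18.3 µM) was added; fluorescence was read over 15 min and fitted to a 4-parameter Hill equation.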

[3] = ZIKV-mCherry secondary qHTS for Zika virus inhibitors (AID 1347158); note: top concentration of the series differs between compounds
Procedure, shortened: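 Percent infection is the share of Hoechst-identified Vero nuclei with mCherry signal above 450 RFU (3 SD over negative controls). Cells were infected with recombinant ZIKV-mCherry at MOI 1 after compound addition and imaged 48–72 h later.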

[4] = system: Zika virus NS2B-NS3 protease; assay: Primary screen GU AMC qHTS for Zika virus inhibitors (AID 1347154); note: potency is the fitted concentration of half-maximal effect; nearly all actives have a fitted effect of over 70% in size
Procedure, shortened: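 Unlinked Zika NS2B hydrophilic domain–NS3 protease complex at 25 nM in 10 mM Tris-HCl pH 8.0, 0.01% Tween 20, with an AMC peptide substrate. Fluorescence change (340/450 nm) over 15 min at room temperature, normalized to controls, fitted to 4-parameter Hill.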

[5] = Confirmatory screen NINDS Rhodamine qHTS for Zika virus inhibitors (AID 1347161);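 note: purified Zika NS2B-NS3 protease with linked NS2B cofactor domain and Rhodamine110 peptide substrate; nearly all actives have a fitted effect of over 60% in size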
Procedure, shortened: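 Single-chain NS2B-NS3 protease, 25 nM, pH 8.0; compounds preincubated 15 min. Activity: Rhodamine110 release from 1.5 microM substrate over 15 min, room temperature, data fitted to 4-parameter Hill.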

[6] = Vero cells viability qHTS for Zika virus inhibitors (AID 1347167)
Procedure, shortened: (§1)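 qHTS titration; 24-48 h compound exposure, 37 degrees C/5% CO2; DMEM, 4% FBS; CellTiter Glo ATP luminescence.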

[7] = HepG2 cells viability qHTS for Zika virus inhibitors (AID 1347168)
Procedure, shortened: as §1

[8] = system: Zika virus NS2B-NS3 protease (unlinked); assay: Optimization of GU AMC qHTS for Zika virus inhibitors: Unlinked NS2B-NS3 protease assay (AID 1347151); note: nearly all actives have a fitted effect of over 80% in size; note: potency is the fitted concentration of half-maximal effect
Procedure, shortened: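 Unlinked protease (25 nM final); buffer 10 mM Tris-HCl pH 8.0 + 0.01% Tween 20; AMC substrate; 15 min RT, dark; Δfluorescence normalized to no-inhibitor/no-enzyme controls; 4-parameter Hill fit.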

[9] = system: Zika virus NS2B-NS3 protease (linked); assay: 384 well plate NINDS AMC confirmatory qHTS for Zika virus inhibitors (AID 1347163); note: potency is the fitted concentration of half-maximal effect; nearly all actives have a fitted effect of over 50% in size
Procedure, shortened: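 Fluorescence at 355/460 nm was read after 25 minutes of cleavage of 30 microM Ac-VKTGKR-AMC at room temperature, in the dark. Before substrate addition, compounds (up to 1 mM final) sat ~15 minutes with 5, 30 or 60 nM linked protease. Signals were normalized to no-enzyme and no-inhibitor wells.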

[10] = system: Zika virus NS2B-NS3 protease (linked construct); assay: 384 well plate NINDS Rhodamine confirmatory qHTS for Zika virus inhibitors (AID 1347164);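 note: fluorescence from protease cleavage of Ac-LKRR-rhodamine 110 substrate; top concentration of the series differs between compounds; nearly all actives have a fitted effect of over 65% in size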
Procedure, shortened: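 Enzyme (final 5/30/60 nM) + cpd (DMSO), ~15 min; add Ac-LKRR-Rd 10 microM final; 25 min RT, dark; FI ex 485/em 538; normalized to no-enzyme, no-inhibitor ctrls; aprotinin intraplate ctrl.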

[11] = Tertiary RLuc qRT-PCR qHTS assay for Zika virus inhibitors (AID 1347169); note: top concentration of the series differs between compounds; nearly all actives have a fitted effect of over 55% in size
Procedure, shortened: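 Vero, 1,000 cells/well, o/n 37 C; cpd pinned in DMSO; ZIKV-RLuc Cambodian, MOI 1-2, 48-72 h 37 C; live-cell RLuc substrate, lum read at 1-1.5 h.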

[12] = biological target: Catechol O-methyltransferase (Homo sapiens) (UniProt P21964); assay: Confirmatory Screen for Target Class Profiling of Small Molecule Inhibitors of Methyltransferases (AID 1745852; calls by dose curve; note: potency is the fitted concentration of half-maximal effect); conditions: MTase-Glo luminescence, SAH detection, recombinant enzyme; measured here: COMT max response; stronger effect = lower value
Chain of Catechol O-methyltransferase (Homo sapiens) (P21964 whole entry, looked up): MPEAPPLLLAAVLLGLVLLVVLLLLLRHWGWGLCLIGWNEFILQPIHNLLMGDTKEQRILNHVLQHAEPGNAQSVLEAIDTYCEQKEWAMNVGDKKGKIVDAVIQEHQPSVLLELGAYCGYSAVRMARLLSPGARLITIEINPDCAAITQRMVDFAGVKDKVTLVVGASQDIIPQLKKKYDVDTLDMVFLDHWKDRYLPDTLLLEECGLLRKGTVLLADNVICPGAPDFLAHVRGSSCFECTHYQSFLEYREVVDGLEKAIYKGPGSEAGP

[13] = biological target: Guanidinoacetate N-methyltransferase (Homo sapiens) (UniProt Q14353); assay: as above; conditions: activity change, negative = inhibition: at 57.3 µM (top of the series) unless noted
[14] = biological target: Nicotinamide N-methyltransferase (Homo sapiens) (UniProt P40261); assay: as above; conditions: MTase-Glo luminescence, SAH detection, recombinant enzyme; measured here: NNMT max response; stronger effect = lower value
Chain of Nicotinamide N-methyltransferase (Homo sapiens) (P40261 whole entry, looked up): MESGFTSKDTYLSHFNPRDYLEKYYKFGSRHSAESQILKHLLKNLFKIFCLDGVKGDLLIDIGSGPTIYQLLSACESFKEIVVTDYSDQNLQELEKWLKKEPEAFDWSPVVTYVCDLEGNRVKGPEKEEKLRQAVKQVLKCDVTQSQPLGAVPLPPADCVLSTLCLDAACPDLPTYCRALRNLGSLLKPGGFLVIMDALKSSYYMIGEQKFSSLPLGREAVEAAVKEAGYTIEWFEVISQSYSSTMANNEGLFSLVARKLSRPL

[15] = biological target: Phenylethanolamine N-methyltransferase (Homo sapiens) (UniProt P11086); assay: as above; conditions: MTase-Glo luminescence, SAH detection, recombinant enzyme; measured here: PNMT max response; stronger effect = lower value
Chain of Phenylethanolamine N-methyltransferase (Homo sapiens) (P11086 whole entry, looked up): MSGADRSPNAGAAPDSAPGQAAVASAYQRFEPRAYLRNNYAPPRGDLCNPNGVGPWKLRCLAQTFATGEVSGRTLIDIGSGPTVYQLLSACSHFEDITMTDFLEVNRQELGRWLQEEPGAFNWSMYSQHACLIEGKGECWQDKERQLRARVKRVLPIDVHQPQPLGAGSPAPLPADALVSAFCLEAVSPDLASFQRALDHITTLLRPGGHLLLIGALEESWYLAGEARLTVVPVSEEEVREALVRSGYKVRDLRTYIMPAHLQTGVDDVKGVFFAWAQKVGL

Q: For O=C(O)c1cccc(-c2cccc(C(F)(F)F)c2)c1, which Potency (Furin (Homo sapiens)) is on record?
A: The Potency was “inactive”.

Q: And the Potency [1]?
A: Its Potency is “inactive”.

Q: What about the Potency [2] of the same molecule?
A: Its Potency is “inactive”.

Q: What about the Potency [3] of the same molecule?
A: Its Potency is “inactive”.

Q: What does the source list for CCOC(=O)O[C@H](C)OC(=O)C1N2C(=O)[C@H](NC(=O)[C@H](N)c3ccccc3)C2SC1(C)C (stereo partly specified)?
A: Potency (Furin (Homo sapiens)): inactive; Potency [1]: inactive; Potency [2]: inactive; Potency [4]: 26.7 µM (active); Potency [5]: inactive; Potency [6]: inactive; Potency [7]: inactive

Q: With O=C(Nc1cccc2ccccc12)O[C@@H]1CO[C@H]2[C@@H]1OC[C@@H]2NS(=O)(=O)c1cccc2cccnc12 as the molecule, how does the Potency (Furin (Homo sapiens)) read?
A: The Potency was “inactive”.

Q: And the Potency [1]?
A: The Potency was “inactive”.

Q: What about the Potency [2] of the same molecule?
A: The Potency was “inactive”.

Q: What does the source list for CN1CCN(C(=O)CCN2C(=O)/C(=C\c3ccccc3F)SC2=S)CC1?
A: Potency (Furin (Homo sapiens)): inactive; Potency [8]: 49.4 µM (active); Potency [9]: 251 µM (active); Potency [10]: inactive; Potency [6]: inactive; Potency [7]: inactive; Potency [11]: inactive

Q: Which Potency (Furin (Homo sapiens)) does the source give for O=C1OC2(c3ccccc31)c1ccc3cc(O)ccc3c1Oc1c2ccc2cc(O)ccc12 here?
A: The Potency was “inactive”.

Q: For Nc1ncnc2c1ncn2[C@@H]1O[C@H](C[C@@H](N)CC[C@H](N)C(=O)O)[C@@H](O)[C@H]1O, which Potency (Furin (Homo sapiens)) is on record?
A: Its Potency is “inactive”.

Q: What about the Potency [8] of the same molecule?
A: Its Potency is “inactive”.

Q: And the Potency [6]?
A: Its Potency is “inactive”.

Q: What about the Potency [7] of the same molecule?
A: The Potency was “inactive”.

Q: And the Potency [11]?
A: Its Potency is “inactive”.

Q: What about the activity [12] of the same molecule?
A: The activity was -81.8%.

Q: What about the Potency [13] of the same molecule?
A: The Potency was 21.7 µM (active).

Q: What about the activity [14] of the same molecule?
A: Its activity is -74.5%.

Q: What about the activity [15] of the same molecule?
A: Its activity is -86.5%.
